We go through 71 compounds from PubChem BioAssay AID651710 (Broad Institute, 2012).

The structures appear in SMILES notation. Values joined by “and” are separate entries in the source; they are usually repeats but may differ in a detail not shown here. Identical values can stand only once. The campaign covered roughly 360,000 compounds. About 1,600 (0.44%) were called active.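 Rule for the calls: active = every replicate showing at least 50% inhibition; inconclusive = mean inhibition at least 50% but not in every replicate; inactive = the rest.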 This excerpt belongs to a sample that is enriched for actives. The source holds several records for some structures; these can differ, active in one and inactive in another.

Chain of DNA repair protein RAD52 homolog (Homo sapiens) (P43351 whole entry, looked up): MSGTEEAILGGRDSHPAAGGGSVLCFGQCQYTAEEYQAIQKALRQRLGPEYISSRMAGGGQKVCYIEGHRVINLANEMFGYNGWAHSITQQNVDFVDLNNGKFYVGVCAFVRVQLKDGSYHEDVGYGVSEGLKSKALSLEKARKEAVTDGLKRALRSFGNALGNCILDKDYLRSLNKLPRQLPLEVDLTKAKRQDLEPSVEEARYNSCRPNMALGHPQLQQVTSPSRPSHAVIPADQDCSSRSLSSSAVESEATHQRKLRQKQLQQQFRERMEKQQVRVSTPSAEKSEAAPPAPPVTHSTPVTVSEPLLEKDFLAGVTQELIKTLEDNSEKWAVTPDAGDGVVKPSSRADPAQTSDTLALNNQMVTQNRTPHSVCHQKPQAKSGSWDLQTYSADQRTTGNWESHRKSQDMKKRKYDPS

This experiment concerns the target DNA repair protein RAD52 homolog (Homo sapiens) (UniProt P43351). Description: blockers of RAD52 strand annealing activity – biochemical, FRET, single point, set 2, primary screen (AID 651710). Conditions: recombinant RAD52 DNA annealing, FRET fluorescence; at 18.7 µM; stronger effect = higher value.
In the case of `COc1ccccc1C#Cc1ccc([C@H]2[C@H](CO)N3CCCCN(C(=O)C4CCC4)C[C@@H]23)cc1`, the inhibition (in general, the relative decrease from the control value, in per cent) was -21.5% (inactive).
For `CN(C)CC(=O)Nc1ccc2c(c1)[C@H]1C[C@H](CC(=O)NCc3ccccc3)O[C@@H](CO)[C@H]1O2` the value was -10.3% (inactive); for `O=C(Nc1ccc(S(=O)(=O)Nc2nccs2)cc1)c1cc(-c2ccncc2)nc2ccccc12`, -42.2% (inactive).
Turning to `Cc1noc(C)c1S(=O)(=O)N(C)C[C@H]1Oc2ccc(NC(=O)CCN3CCOCC3)cc2CC(=O)N([C@H](C)CO)C[C@H]1C`, the inhibition was -2.41% (inactive).
As for `CN(C)CCNC(=O)c1ccc(-c2cn3c(-c4ccc(Oc5ccccc5)cc4)cnc3cn2)cc1`, the inhibition is 85.7% (active).
For `O=C(C1CCCC1)N1CCCCN2[C@@H](CO)[C@H](c3ccc(-c4cccc(F)c4)cc3)[C@@H]2C1` the value was 44.8% (inactive).
Regarding `C[C@H](CO)N1C[C@H](C)[C@@H](CN(C)Cc2ccc(-c3ccccc3)cc2)Oc2ccc(NC(=O)CCCN(C)C)cc2CC1=O`, the inhibition was 94% (active).
For `C[C@@H]1CN([C@@H](C)CO)S(=O)(=O)c2ccc(/C=C/c3ccccc3)cc2O[C@H]1CN(C)C(=O)C1CC1` the value was 14.6% (inactive); for `CC(=O)c1cccc(-c2cnc3c(NC=O)cc(-c4ccc(N5CCN(C)CC5)cc4)cn23)c1`, 73.8% (active).
As to `COc1ccc2c3c(n(C)c2c1)[C@@H](CO)NCC31CCN(CC2CCCC2)CC1`, the inhibition is 37.5% (inactive).
Take `CC(=O)Nc1cc(-c2cccc(CO)c2)cn2c(-c3cccc(C(F)(F)F)c3)cnc12`: the inhibition is -17.3% (inactive).
For `COCCNC(=O)C[C@@H]1C[C@@H]2c3cc(NC(=O)Nc4ccc(C(F)(F)F)cc4)ccc3O[C@@H]2[C@@H](CO)O1` the value was 1.63% (inactive).
The same measure for `COc1cccc(-c2cnc3c(c2)C(=O)N([C@@H](C)CO)C[C@@H](C)[C@H](CN(C)C(=O)CN(C)C)O3)c1`: 18.6% (inactive); for `CO[C@@H]1CN(C)C(=O)c2cc(NC(=O)C3CC3)ccc2OC[C@@H](C)N(Cc2ccc(F)cc2)C[C@@H]1C`: -6.33% (inactive); for `O=C(C1CCC1)N1C[C@@H]2N[C@H](C1)C2c1ccc(-c2cncnc2)cc1` (stereo partly specified): 17.7% (inactive).
With `CCCNC(=O)N(C)C[C@@H]1Oc2ncc(C#CC(C)C)cc2C(=O)N([C@H](C)CO)C[C@H]1C`, the inhibition is -2.25% (inactive).
The same measure for `COc1ccc(-n2nnnc2SCC(=O)c2ccc(OC)c(OC)c2)cc1`: -22.4% (inactive); for `C[C@@H]1CCCCO[C@H](CN(C)C(=O)CCCN(C)C)[C@H](C)CN([C@@H](C)CO)C(=O)c2cc(NS(=O)(=O)c3ccc(Cl)cc3)ccc2O1`: 52.5% (active); for `COc1ccc(C#Cc2ccc3c(c2)[C@]2(C(=O)N3)[C@H](C(=O)N3CCCCCCC3)[C@H]3C(=O)O[C@H](c4ccccc4)[C@H](c4ccccc4)N3[C@@H]2c2ccc(O)cc2)cc1`: 0.035% (inactive).
On to `COc1ccc(NC(=O)N(C)C[C@@H]2Oc3c(NS(C)(=O)=O)cccc3C(=O)N([C@H](C)CO)C[C@H]2C)cc1`, for which the inhibition was 1.83% (inactive).
With `CS(=O)(=O)N1[C@H](C(=O)NCc2ccncc2)[C@@H](CO)[C@@H]2Cn3c(ccc(C4=CCCCC4)c3=O)[C@@H]21`, the inhibition was -1.92% (inactive).
For the compound `C[C@H]1CN([C@@H](C)CO)C(=O)Cc2cc(NC(=O)Nc3ccc(F)cc3)ccc2O[C@@H]1CN(C)C(=O)NC1CCCCC1`, the inhibition is -2.6% (inactive).
For the compound `O=C(NCCN1CCOCC1)c1cccc(S(=O)(=O)Nc2ccc(F)cc2)c1`, the inhibition was 2.89% (inactive).
For `CC=Cc1ccc2n(c1=O)C[C@@H]1[C@@H](CO)[C@H](C(=O)NCC)[C@H]2N1CCC(F)(F)F` (mixture of isomers) the value was 75.5% (active); for `COc1ccc2c3c([nH]c2c1)[C@H](CO)N(C(=O)c1ccccc1)CC31CCN(S(=O)(=O)c2cccs2)CC1`, 2.57% (inactive); for `CN(C)C(=O)C[C@H]1CC[C@H](NC(=O)NC2CCCC2)[C@@H](CO)O1`, -3.59% (inactive).
Take `N#Cc1ccc(-c2ccc([C@@H]3[C@H]4CNC[C@@H]3N4Cc3cc(F)ccc3F)cc2)cc1`: the inhibition was 69% (active).
For `COc1cccc(C(=O)Nc2ccc3c(c2)C(=O)N(C)C[C@@H](OC)[C@H](C)CN(C(=O)C2CCOCC2)[C@H](C)CO3)c1`, the inhibition was -0.027% (inactive).
As for `O=C(NCCCN1CCOCC1)c1cn(-c2ccccc2)nc1-c1ccc(F)cc1`, the inhibition was -2.27% (inactive).
Consider `COCC(=O)N(C)C[C@H]1Oc2cc(C#C[C@@H](C)O)ccc2S(=O)(=O)N([C@@H](C)CO)C[C@@H]1C`, for which the inhibition is -1.74% (inactive).
For the compound `CCOC(=O)c1ccc(NC(=O)C2CC(=O)N(c3ccc4c(c3)OCCO4)C2)cc1` (stereo unspecified), the inhibition is -4.32% (inactive).
Regarding `CN(C)C(=O)C[C@@H]1C[C@@H]2c3cc(NC(=O)c4ccc5c(c4)OCO5)ccc3O[C@@H]2[C@H](CO)O1`, the inhibition is 5.11% (inactive).
For the compound `O=C(c1cnccn1)N1CC(=O)N2[C@H](C1)[C@@H](c1ccc(C#CC3CCCCC3)cc1)[C@@H]2CO`, the inhibition was 13.7% (inactive).
On to `CN1c2ccc(-c3ccc(C#N)cc3)cc2[C@@H]2[C@@H](CCN2S(=O)(=O)c2cccc(F)c2)[C@@H]1CO`, for which the inhibition is 8.85% (inactive).
Consider `CO[C@H]1CN(C)C(=O)c2ccc(NC(=O)c3cccc(F)c3)cc2OC[C@@H](C)N(C(C)=O)C[C@@H]1C`, for which the inhibition was 3.49% (inactive).
Turning to `Cc1ccc2c(c1)C1CN(C)CCC1N2S(=O)(=O)c1cccc(F)c1` (stereo unspecified), the inhibition is -19.1% (inactive).
For `O=C([C@@H]1[C@@H](CO)[C@@H]2Cn3c(ccc(-c4ccccc4)c3=O)[C@H]1N2CCC(F)(F)F)N1CCCCC1`, the inhibition was 9.81% (inactive).
Turning to `Cc1cc(N2CCN(C)CC2)nc2ccc(NC(=S)N3CCOCC3)cc12`, the inhibition is 46.4% (inactive).
In the case of `CO[C@@H]1CN(C)C(=O)c2cc(NC(=O)Nc3ccc4c(c3)OCO4)ccc2OC[C@@H](C)NC[C@@H]1C`, the inhibition is -75.6% (inactive).
For `CCN(CC(=O)Nc1ccc(NC(C)=O)cc1)C(=O)C1CC(=O)N(Cc2ccc(C)cc2)C1` (stereo unspecified) the value was -6.68% (inactive).
For `Cn1ccc(=Nc2ccc(NC(=O)c3ccc(N=c4ccn(C)c5ccc([N+](=O)[O-])cc45)cc3)cc2)cc1` the value was 94.9% (active); for `Cc1ccc2c(c1)C1CN(C)CCC1N2C(=S)Nc1ccc(OC(F)F)cc1` (stereo unspecified), -9.14% (inactive); for `CS(=O)(=O)N1CC2(C1)[C@H](c1ccccc1)[C@H](CO)N2Cc1ccc(F)cc1`, -16.8% (inactive).
For the compound `COc1ccccc1-c1ccc2c(c1)O[C@@H](CN(C)CC1CCOCC1)[C@H](C)CN([C@@H](C)CO)S2(=O)=O`, the inhibition is 17% (inactive).
Regarding `Cc1ccccc1-c1ccc(C2[C@@H]3CN(C(=O)C4CCCCC4)C[C@H]2N3)cc1` (stereo partly specified), the inhibition was 54.8% (active) and 0.102% (inactive).
In the case of `CN(CC1CCCO1)S(=O)(=O)c1ccc(C(=O)Nc2ccc([N+](=O)[O-])cc2)cc1` (stereo unspecified), the inhibition is -8.13% (inactive).
On to `O=C(C[C@@H]1CC[C@@H]2[C@H](COC[C@@H](O)CN2S(=O)(=O)c2ccccc2)O1)NCC1CCCCC1`, for which the inhibition is 91% (active).
For `C[C@@H](NC(=O)C[C@H]1C[C@@H]2c3cc(NC(=O)c4ccc5c(c4)OCO5)ccc3O[C@@H]2[C@@H](CO)O1)c1ccccc1` the value was 8.57% (inactive); for `Cc1cccc(NC(=O)NC2(C)CCS(=O)(=O)C2)c1` (stereo unspecified), -1.1% (inactive).
Take `Fc1ccc(-c2ccc(NCCN3CCOCC3)nn2)cc1`: the inhibition was -7.71% (inactive).
Take `CC(C)NC(=O)N(C)C[C@H]1OCCCC[C@H](C)Oc2ccc(NS(=O)(=O)c3ccc(Cl)cc3)cc2C(=O)N([C@@H](C)CO)C[C@H]1C`: the inhibition is 15.1% (inactive).
In the case of `COc1ccc(C(=O)COC(=O)c2ccc([N+](=O)[O-])s2)cc1OC`, the inhibition was -8.04% (inactive).
Take `CC=Cc1ccc2n(c1=O)C[C@@H]1[C@@H](CO)[C@H](C(=O)NCCC)[C@H]2N1C(=O)C1CC1` (mixture of isomers): the inhibition was 6.42% (inactive).
Consider `COc1ccccc1C#Cc1cnc2c(c1)C(=O)N([C@@H](C)CO)C[C@@H](C)[C@H](CN(C)C(=O)CN(C)C)O2`, for which the inhibition was 42.2% (inactive).
`COc1ccc2c3c(n(C)c2c1)[C@@H](CO)NCC31CCN(CC2CC2)CC1`: the inhibition was 55.9% (active).
In the case of `CC(C)NC(=O)Nc1ccc2c(c1)CC(=O)N([C@H](C)CO)C[C@H](C)[C@@H](CN(C)C(=O)Nc1ccc(F)cc1)O2`, the inhibition was 16.5% (inactive).
As for `Cc1cccc(NC(=S)NCc2ccc3[nH]c4c(c3c2)CCCC4)c1`, the inhibition was -21.7% (inactive).
Consider `CC(=O)c1cccc(-c2cnc3c(NC=O)cc(-c4ccc(N(C)C)cc4)cn23)c1`, for which the inhibition is -47.5% (inactive).
For `COc1ccc(CN(C)C[C@@H]2OCCCC[C@@H](C)Oc3ccc(NS(=O)(=O)c4ccc(C)cc4)cc3C(=O)N([C@@H](C)CO)C[C@H]2C)cc1`, the inhibition is 21% (inactive).
For `CC(=O)Nc1ccc(CNc2nc(NCCN(C)C)nc3cc(-c4ccccc4)sc23)cc1`, the inhibition was 98.5% (active).
As to `CCS(=O)(=O)N1CCC(N2CCN(c3ccccc3)CC2)CC1`, the inhibition was -13% (inactive).
For the compound `CCCNC(=O)[C@@H]1[C@@H](CO)[C@@H]2Cn3c(cccc3=O)[C@H]1N2C(=O)C1CC1`, the inhibition is -0.051% (inactive).
As to `CN(C)CCN1CCN(c2cc(-c3cccc(Cl)c3)nc3ccnn23)CC1`, the inhibition is 91.4% (active).
As for `O=C(C[C@@H]1CC[C@H]2[C@@H](COC[C@H](O)CN2S(=O)(=O)c2ccccc2)O1)NCCN1CCCC1`, the inhibition was 8.64% (inactive).
For `COc1cccc2sc(N(CCCN(C)C)C(=O)C(c3ccccc3)c3ccccc3)nc12`, the inhibition is 56.2% (active).
For the compound `CO[C@@H]1CN(C)C(=O)c2cc(NC(=O)NC(C)C)ccc2OC[C@@H](C)N(CC2CC2)C[C@@H]1C`, the inhibition was -2.47% (inactive).
For `CS(=O)(=O)N1[C@H](C#N)[C@H](c2ccc(C#CC3CC3)cc2)[C@H]1CO` the value was -26.1% (inactive); for `CCN(CC)CCCNC(=O)c1cc2c(=O)[nH]c3ccc(C)cc3c2s1`, 54.3% (active); for `C[C@@H]1CN([C@H](C)CO)C(=O)Cc2cc(NC(=O)CCCN(C)C)ccc2O[C@@H]1CN(C)Cc1ccc(Oc2ccccc2)cc1`, 54.4% (inactive).
Turning to `N#C[C@@H]1[C@@H](c2ccccc2C2=CCCC2)[C@H](CO)N1C(=O)NC1CCCC1`, the inhibition was -0.746% (inactive).
The same measure for `COc1cccc(-c2ccc([C@@H]3[C@@H](CO)N4C(=O)CN(C(=O)C5CCCCC5)C[C@H]34)cc2)c1`: -17.9% (inactive).
